Test results published in PubChem BioAssay (NCATS).
Inconclusive results are not listed. Entries that show only a call come without a potency. Activity calls are given as the source filed them. Calls follow the shape of the dose curve; as a rule, active = well fitted inhibition curve with a large enough effect; inconclusive = small, poorly fitted or top-dose-only effect; inactive = flat fitted curve, though single readings scatter.

Columns and labels:
Assay in all cases: qHTS profiling for inhibitors of Plasmodium falciparum proliferation (AID 504749); also: nearly all actives have a fitted effect of over 60% in size
Conditions in all cases: P. falciparum in erythrocytes, SYBR Green DNA, 72 h; series mostly up to 28.7 µM
CP335 = test system: CP335
Summary of the method: (§1)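 Each compound contacts P. falciparum-infected red blood cells for 72 h at 37 C; lysis buffer (Tris, EDTA, saponin, Triton X, SYBR Green I) is added and fluorescence measured next morning; values normalized to controls.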

DFO2036 = test system: DFO2036
Summary of the method: as §1

DIV14 = test system: DIV14
Summary of the method: as §1

DIV17 = test system: DIV17
Summary of the method: as §1

DIV30 = test system: DIV30
Summary of the method: as §1

Dd2 = test system: Dd2
Summary of the method: as §1

ECU = test system: ECU
Summary of the method: as §1

FAB9 = test system: FAB9
Summary of the method: as §1

GB4 = test system: GB4
Summary of the method: as §1

HB3 = test system: HB3
Summary of the method: as §1

ICS = test system: ICS
Summary of the method: as §1

JCK = test system: JCK
Summary of the method: as §1

N140 = test system: N140
Summary of the method: as §1

P93_24 = test system: P93_24
Summary of the method: as §1

P94_40 = test system: P94_40
Summary of the method: as §1

PAD = test system: PAD
Summary of the method: as §1

PC15 = test system: PC15
Summary of the method: as §1

PC49 = test system: PC49
Summary of the method: as §1

SC27B = test system: SC27B
Summary of the method: as §1

PC26 = test system: PC26
Summary of the method: as §1
Potency is read from the fitted curve at half-maximal effect.

| SMILES | Potency (CP335) | Potency (DFO2036) | Potency (DIV14) | Potency (DIV17) | outcome (DIV30) | Potency (Dd2) | Potency (ECU) | outcome (FAB9) | Potency (GB4) | Potency (HB3) | Potency (ICS) | outcome (JCK) | Potency (N140) | Potency (P93_24) | Potency (P94_40) | Potency (PAD) | Potency (PC15) | Potency (PC49) | Potency (SC27B) | Potency (PC26) |
| --- | --- | --- | --- | --- | --- | --- | --- | --- | --- | --- | --- | --- | --- | --- | --- | --- | --- | --- | --- | --- |
| CCCCCCCCCCCCCCCCCCOC[C@H](COP(=O)([O-])OCC[N+](C)(C)C)OC | inactive | inactive | inactive | inactive | inactive | inactive | inactive | inactive | inactive | inactive | inactive | inactive | inactive | inactive | inactive | inactive | inactive | inactive | inactive | – |
| CN1C2CCC1CC(OC(c1ccccc1)c1ccccc1)C2 (stereo unspecified) | – | – | 4.78 µM (active) | 3.01 µM (active) | – | – | – | inactive | – | inactive | 0.178 µM (active) | inactive | inactive | – | – | – | – | 2 µM (active) | inactive | – |
| CC(C)NC[C@H](O)COc1ccc(CC(N)=O)cc1 | inactive | inactive | inactive | inactive | inactive | inactive | inactive | inactive | inactive | inactive | inactive | inactive | inactive | – | inactive | inactive | inactive | inactive | inactive | inactive |
| CCCCCCCCCCCCCCC[C@H](O)[C@H](N)CO | inactive | inactive | inactive | inactive | inactive | – | inactive | inactive | inactive | inactive | – | inactive | inactive | inactive | inactive | inactive | inactive | inactive | inactive | inactive |
| CC(O)C(O)[C@H]1CNc2nc(N)[nH]c(=O)c2N1 (stereo partly specified) | inactive | inactive | inactive | inactive | inactive | inactive | inactive | inactive | inactive | inactive | inactive | inactive | inactive | inactive | inactive | inactive | inactive | inactive | inactive | inactive |
| c1ccc(C2CN3CCSC3=N2)cc1 (stereo unspecified) | 5.36 µM (active) | 6.31 µM (active) | 2.69 µM (active) | 3.01 µM (active) | – | 3.98 µM (active) | 8.91 µM (active) | – | 8.49 µM (active) | 3.16 µM (active) | 1.26 µM (active) | – | 3.98 µM (active) | 2.82 µM (active) | 3.55 µM (active) | 7.94 µM (active) | 2.82 µM (active) | – | 10 µM (active) | 15.1 µM (active) |
